{"source": "ChEMBL document CHEMBL1157539", "about": "“Thousands of chemical starting points for antimalarial lead identification” (Nature, 2010)", "type_in_all_cases": "functional", "key": {"Plasmodium falciparum [1]": {"system": "Plasmodium falciparum", "assay": "GSK_TCMDC: Inhibition of Plasmodium falciparum 3D7 in whole red blood cells, using parasite LDH activity as an index of growth. Test compounds present at 2uM"}, "Plasmodium falciparum [2]": {"system": "Plasmodium falciparum", "assay": "GSK_TCMDC: Inhibition of Plasmodium falciparum Dd2 in whole red blood cells, using parasite LDH activity as an index of growth. Test compounds present at 2uM"}, "HepG2": {"system": "HepG2", "assay": "GSK_TCMDC: Percent inhibition of human HepG2 cell line. Test compounds present at 10uM."}}, "data": [{"smiles": "CN(CCC1CCN(C(=O)/C=C/c2ccc(Cl)c(Cl)c2)CC1)C1CCC(c2c[nH]c3ccccc23)CC1", "note": "(centres undefined)", "values": [{"measurement": "Inhibition", "setting": "Plasmodium falciparum [1]", "result": 87, "unit": "%"}, {"measurement": "Inhibition", "setting": "Plasmodium falciparum [2]", "result": 9, "unit": "%"}, {"measurement": "Inhibition", "setting": "HepG2", "result": 57, "unit": "%"}]}, {"smiles": "Br.COc1nc(-n2ccc(=N)cc2)nc2ccccc12", "values": [{"measurement": "Inhibition", "setting": "Plasmodium falciparum [1]", "result": 90, "unit": "%"}, {"measurement": "Inhibition", "setting": "Plasmodium falciparum [2]", "result": 45, "unit": "%"}, {"measurement": "Inhibition", "setting": "HepG2", "result": 15, "unit": "%"}]}, {"smiles": "CCOc1ccccc1CCNCC1CCN(CC2CCCCC2)CC1.O=C(O)C(F)(F)F", "values": [{"measurement": "Inhibition", "setting": "Plasmodium falciparum [1]", "result": 84, "unit": "%"}, {"measurement": "Inhibition", "setting": "Plasmodium falciparum [2]", "result": 59, "unit": "%"}, {"measurement": "Inhibition", "setting": "HepG2", "result": 35, "unit": "%"}]}, {"smiles": "C=CCc1c(C(=O)NCC23CC4CC(CC(C4)C2)C3)nc2ccccc2c1O", "values": [{"measurement": "Inhibition", "setting": "Plasmodium falciparum [1]", "result": 86, "unit": "%"}, {"measurement": "Inhibition", "setting": "Plasmodium falciparum [2]", "result": 79, "unit": "%"}, {"measurement": "Inhibition", "setting": "HepG2", "result": 40, "unit": "%"}]}, {"smiles": "CN(C)CCN(C)Cc1ccc(-c2ccc(NS(=O)(=O)c3cccc4cccnc34)cc2)cc1.O=C(O)C(F)(F)F", "values": [{"measurement": "Inhibition", "setting": "Plasmodium falciparum [1]", "result": 93, "unit": "%"}, {"measurement": "Inhibition", "setting": "Plasmodium falciparum [2]", "result": 16, "unit": "%"}, {"measurement": "Inhibition", "setting": "HepG2", "result": 23, "unit": "%"}]}, {"smiles": "Cc1cc2nc(-c3ccc(OCC(=O)NCc4ccc(C(C)(C)C)cc4)cc3)[nH]c2cc1C", "values": [{"measurement": "Inhibition", "setting": "Plasmodium falciparum [1]", "result": 94, "unit": "%"}, {"measurement": "Inhibition", "setting": "Plasmodium falciparum [2]", "result": 0, "unit": "%"}, {"measurement": "Inhibition", "setting": "HepG2", "result": 11, "unit": "%"}]}, {"smiles": "Cl.N=C(N)c1ccc(C=CC(=O)NCC(O)CNC(=O)C=Cc2ccc(C(=N)N)cc2)cc1", "note": "(centres undefined)", "values": [{"measurement": "Inhibition", "setting": "Plasmodium falciparum [1]", "result": 90, "unit": "%"}, {"measurement": "Inhibition", "setting": "Plasmodium falciparum [2]", "result": 80, "unit": "%"}, {"measurement": "Inhibition", "setting": "HepG2", "result": 0, "unit": "%"}]}, {"smiles": "COC(=O)c1ccccc1COc1ccc(CC2(NC(=O)[C@H](Nc3ccc(C#N)c4ccccc34)C(C)(C)C)CCCC2)cc1", "values": [{"measurement": "Inhibition", "setting": "Plasmodium falciparum [1]", "result": 95, "unit": "%"}, {"measurement": "Inhibition", "setting": "Plasmodium falciparum [2]", "result": 82, "unit": "%"}, {"measurement": "Inhibition", "setting": "HepG2", "result": 1, "unit": "%"}]}, {"smiles": "COc1cc(Cc2cnc(N)nc2N)cc(OCCCOc2ccccc2)c1OC", "values": [{"measurement": "Inhibition", "setting": "Plasmodium falciparum [1]", "result": 94, "unit": "%"}, {"measurement": "Inhibition", "setting": "Plasmodium falciparum [2]", "result": 2, "unit": "%"}, {"measurement": "Inhibition", "setting": "HepG2", "result": 7, "unit": "%"}]}, {"smiles": "N#Cc1cccc(C(=O)NC2CCN(CCCCCNC(=O)/C=C/c3ccc(Cl)c(Cl)c3)CC2)c1", "values": [{"measurement": "Inhibition", "setting": "Plasmodium falciparum [1]", "result": 100, "unit": "%"}, {"measurement": "Inhibition", "setting": "Plasmodium falciparum [2]", "result": 0, "unit": "%"}, {"measurement": "Inhibition", "setting": "HepG2", "result": 11, "unit": "%"}]}, {"smiles": "COc1ccc(Nc2ncc3c(-c4cccc(NC(=O)c5ccccc5)c4)c[nH]c3n2)cc1OC", "values": [{"measurement": "Inhibition", "setting": "Plasmodium falciparum [1]", "result": 100, "unit": "%"}, {"measurement": "Inhibition", "setting": "Plasmodium falciparum [2]", "result": 95, "unit": "%"}, {"measurement": "Inhibition", "setting": "HepG2", "result": 54, "unit": "%"}]}, {"smiles": "COc1cc(NCCCCNc2ccc(Cl)c(Cl)c2)nc2ccccc12", "values": [{"measurement": "Inhibition", "setting": "Plasmodium falciparum [1]", "result": 100, "unit": "%"}, {"measurement": "Inhibition", "setting": "Plasmodium falciparum [2]", "result": 68, "unit": "%"}, {"measurement": "Inhibition", "setting": "HepG2", "result": 22, "unit": "%"}]}, {"smiles": "Cc1nc2nc(N)nc(N)c2c(C)c1Cc1cccs1.Cl", "values": [{"measurement": "Inhibition", "setting": "Plasmodium falciparum [1]", "result": 95, "unit": "%"}, {"measurement": "Inhibition", "setting": "Plasmodium falciparum [2]", "result": 2, "unit": "%"}, {"measurement": "Inhibition", "setting": "HepG2", "result": 66, "unit": "%"}]}, {"smiles": "CC1CCN(Cc2ccc(NC(=O)c3cc4ccc5cccnc5c4[nH]3)cc2)CC1", "values": [{"measurement": "Inhibition", "setting": "Plasmodium falciparum [1]", "result": 100, "unit": "%"}, {"measurement": "Inhibition", "setting": "Plasmodium falciparum [2]", "result": 93, "unit": "%"}, {"measurement": "Inhibition", "setting": "HepG2", "result": 10, "unit": "%"}]}, {"smiles": "CCCCCN1CCC(NS(=O)(=O)c2cccc(C(=O)Nc3ccc(C(F)(F)F)cc3)c2)C1.O=C(O)C(F)(F)F", "note": "(centres undefined)", "values": [{"measurement": "Inhibition", "setting": "Plasmodium falciparum [1]", "result": 95, "unit": "%"}, {"measurement": "Inhibition", "setting": "Plasmodium falciparum [2]", "result": 5, "unit": "%"}, {"measurement": "Inhibition", "setting": "HepG2", "result": 45, "unit": "%"}]}, {"smiles": "CCCCN1CC[C@@H](CCC(O)c2ccnc3ccc(OCCC(C)C)cc23)[C@@H](CC)C1.O=C(O)C(=O)O", "note": "(some centres undefined)", "values": [{"measurement": "Inhibition", "setting": "Plasmodium falciparum [1]", "result": 94, "unit": "%"}, {"measurement": "Inhibition", "setting": "Plasmodium falciparum [2]", "result": 90, "unit": "%"}, {"measurement": "Inhibition", "setting": "HepG2", "result": 22, "unit": "%"}]}, {"smiles": "COc1ccc(N2CCN(CCCC/C=C/c3ccc(NC(=O)c4cc(Cl)cc(Cl)c4)cc3)CC2)c(OC)c1", "values": [{"measurement": "Inhibition", "setting": "Plasmodium falciparum [1]", "result": 99, "unit": "%"}, {"measurement": "Inhibition", "setting": "Plasmodium falciparum [2]", "result": 39, "unit": "%"}, {"measurement": "Inhibition", "setting": "HepG2", "result": 20, "unit": "%"}]}, {"smiles": "Cc1cc(N(C)C)nc(Nc2ccc(NC(=O)C(C)Oc3ccccc3)cc2)n1", "note": "(centres undefined)", "values": [{"measurement": "Inhibition", "setting": "Plasmodium falciparum [1]", "result": 98, "unit": "%"}, {"measurement": "Inhibition", "setting": "Plasmodium falciparum [2]", "result": 30, "unit": "%"}, {"measurement": "Inhibition", "setting": "HepG2", "result": 2, "unit": "%"}]}]}
